Experimental data from PubChem BioAssay AID1076 (NMMLSC, 2008).
Activity calls are given as the source filed them.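 How the source made its calls: active means cell event count below 40, meaning activity score above 60 where score is 100 minus count; inactive means the rest.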

Experiment: cytotoxicity in LNCaP prostate cells – cell-based, cell event count, single point, cytotoxicity control for prostate differentiation activator project, confirmation (AID 1076);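 further: counts scatter-gated live cells after medium removal discards detached dead cells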
Details: LNCaP cell loss, flow cytometry event count, 4 d, stronger effect = lower value

Compound	cell event count (at 100 µM)	cell event count (event count, at 10 µM)
Cc1ccc(C2=Nc3ccccc3NC(C)(c3ccc(C)o3)C2)o1 (centres undefined)	324 (inactive)	120
Cc1nnc(NCc2n[nH]c(=O)c3ccccc23)c2ccccc12	47 (inactive)	219
CCOC(=O)N1CCN(CC(=O)Nc2cc(C)nn2-c2nc3ccccc3s2)CC1	259 (inactive)	245
Cc1ccccc1-c1nc(CN2CCC(C(=O)NCCC3=CCCCC3)CC2)c(C)o1	11 (inactive)	93.5
N=c1n(CCN2CCCCC2)c2ccccc2n1CC(O)COc1ccccc1 (centres undefined)	20 (inactive)	178
Cc1ccc(-c2noc(CCC(=O)NCCCN3CCN(c4cccc(Cl)c4)CC3)n2)cc1	22 (inactive)	123
CCOC(=O)N1CCN(C(=O)C2CCCN(Cc3nc(-c4ccc(Cl)cc4)oc3C)C2)CC1 (centres undefined)	10 (inactive)	126
Cc1cc(=O)oc(C)c1C(=O)NCCCN1CCN(c2ccc(F)cc2)CC1	236 (inactive)	100
CCn1c(C(=O)NCCCN2CCc3ccccc3C2)cc2sccc21	16 (inactive)	380
CCc1ccc(CNC(=O)CN2C(=O)COc3ccccc32)cc1	78 (inactive)	118
CCCCOc1ccccc1NC(=O)Cn1c(-c2nonc2N)nc2ccccc21	99 (inactive)	86.5
Cc1cccc(-c2nc(CN3CCCC(C(=O)NC4CCCCC4)C3)c(C)o2)c1 (centres undefined)	28 (inactive)	170
